Shown is part of a subset that was picked to be rich in hits.
FBPA Giardia inh = qHTS Assay for Inhibitors of Fructose-1,6-bisphosphate Aldolase from Giardia Lamblia | AID 2451, 2010 | Potency, µM (titrated, usually from 59.6 µM), for inactives: at the top dose activity, negative = inhibition, usual class: inhibitors | purified Giardia FBPA | A8B2U2 | hit rate 0.71% among 290,000; also: potency is read from the fitted curve at half-maximal effect; % is scaled to controls: 0 for no effect and ±100 for the full control effect; nearly all actives have a fitted effect of over 55% in size
Target sequence (A8B2U2 whole entry, looked up): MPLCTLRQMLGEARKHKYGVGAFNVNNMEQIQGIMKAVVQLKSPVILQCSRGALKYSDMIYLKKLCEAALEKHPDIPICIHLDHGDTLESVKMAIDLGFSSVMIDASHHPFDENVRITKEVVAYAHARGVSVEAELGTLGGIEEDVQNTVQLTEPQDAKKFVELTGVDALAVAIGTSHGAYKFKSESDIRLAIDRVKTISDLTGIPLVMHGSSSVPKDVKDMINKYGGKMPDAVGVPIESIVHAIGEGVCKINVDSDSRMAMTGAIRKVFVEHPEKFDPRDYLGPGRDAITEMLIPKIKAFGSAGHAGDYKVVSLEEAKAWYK
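Giardia FBPA (40 nM reagent) was preincubated 10 min at RT with compound (up to 57.5 uM final), then substrate plus GAPDH/TPI/NAD/arsenate coupling system with diaphorase/resazurin was added; resorufin fluorescence (525/598 nm) was read after 20 min.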
RE007 growth inh = qHTS Assay for Inhibitors of the HIV-1 protein Vpr. S. pombe RE007 Vpr strain, BacTiter-Glo ATP luminescence, 24 h. Potency, µM (titrated, usually from 92.2 µM), without a hit: top-dose activity change, negative = less growth, hits mostly inhibitors. hit rate 0.21% among 360,000; active = well fitted falling curve with a large enough effect; inconclusive = small, poorly fitted or top-dose-only effect; inactive = no such curve, though single readings can be large or run the other way; also: potency is read from the fitted curve at half-maximal effect; % is scaled to controls: 0 for no effect and ±100 for the full control effect; nearly all actives have a fitted effect of over 50% in size
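Fission yeast strain RE007, carrying one chromosomally integrated HIV-1 vpr copy, was seeded at OD 0.01 in PMG+AL medium with 23 nL pinned compound. After 24 h at 30 °C and 99% humidity, viability was read by BacTiter-Glo luminescence.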
Shiga toxin inh = A qHTS for Small Molecule Inhibitors of Shiga Toxin | inhibition, % at 38.7 µM | hit rate 9.2% among 290,000 | Vero cells, Shiga toxin protein synthesis inhibition reporter; in the data active = inhibition mostly above about 28%, no sharp cut-off; inactive = mostly below about 43%; also: 0% is about no effect
TbPYK inhibitor = qHTS of Trypanosoma Brucei Inhibitors | Potency, µM (doses to about 76.8 µM), for the others: at the highest dose activity, negative = inhibition, hits mostly inhibitors | TbPYK enzyme, Kinase-Glo Plus ATP luminescence, 45 min | hit rate 0.12% among 410,000; also: potency is read from the fitted curve at half-maximal effect; % is scaled to controls: 0 for no effect and ±100 for the full control effect; nearly all actives have a fitted effect of over 50% in size
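Luminescence from Kinase-Glo Plus, added after a 45-minute room-temperature reaction, served as the end-point read-out. The enzyme and substrate were preincubated with compound before ADP (130 uM final) initiated turnover. Concentration-effect curves came from normalized qHTS data.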
LmPK inh = qHTS Assay for Inhibitors of Leishmania Mexicana Pyruvate Kinase (LmPK); hit rate 0.37% among 290,000; Potency, µM (series often up to 57.5 µM), inactives show top-dose activity change, negative = inhibition, most hits filed as inhibitors; AID 1721, 2009; purified LmPK, Kinase-Glo ATP luminescence, 1 h; also: potency is read from the fitted curve at half-maximal effect; % is scaled to controls: 0 for no effect and ±100 for the full control effect
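Purified LmPK (0.1 nM) converted ADP (0.1 mM) to ATP with PEP (0.5 mM) in imidazole buffer pH 7.2 with KCl and MgCl2, 1 h at room temperature. ATP was read by Kinase-Glo luminescence; data normalized to uninhibited and no-enzyme controls.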
Cycloheximide cs = Cycloheximide Counterscreen for Small Molecule Inhibitors of Shiga Toxin; cell reporter, cycloheximide protein synthesis inhibition counterscreen; max response, %; hit rate 12% among 300,000; AID 2314, 2010; in the data active = max response mostly above about 13%, no sharp cut-off; inactive = mostly below about 14%; also: read at 38.3 µM for the half of the compounds with a filed dose; 0% is about no effect
Active calls of the source: *; [ ] = dose if it differs, or a comment. Unless noted, calls follow the shape of the dose curve; as a rule, active = well fitted curve in the direction sought with a large enough effect; inconclusive = small, poorly fitted or top-dose-only effect, or another doubt; inactive = no such curve, though single readings can be large; an effect the other way counts as inactive or inconclusive.

Results for CCC(C)Sc1nnc(NC(=O)c2ccco2)s1 (configuration not stated) ?
RE007 growth inh: -15%; TbPYK inhibitor: -2%

Results for COc1ccc(OCCn2c(NC(=O)c3ccco3)nc3ccccc32)cc1 ?
FBPA Giardia inh: 8%; RE007 growth inh: -7%; Shiga toxin inh: 68; TbPYK inhibitor: -1%; LmPK inh: -2%; Cycloheximide cs: 20*

Results for COc1ccc(NC(=O)Nc2cc(C)cc(C)c2)cn1 ?
FBPA Giardia inh: -7%; RE007 growth inh: 1%; Shiga toxin inh: 39; TbPYK inhibitor: 1%; LmPK inh: 8%; Cycloheximide cs: 15

Results for COc1ccc2nc(N(Cc3ccccc3)C(=O)CCNC(C)=O)sc2c1 ?
RE007 growth inh: 7%; Shiga toxin inh: 44*; TbPYK inhibitor: 0%; LmPK inh: -14%; Cycloheximide cs: 22

How did O=C(/C=C/c1ccccc1)N1CCC(Cc2ccccc2)CC1 do in these assays?
FBPA Giardia inh: 4%; RE007 growth inh: -15%; Shiga toxin inh: 41; TbPYK inhibitor: -5%; LmPK inh: -3%; Cycloheximide cs: 30

How did Cc1ccc(N2C(=O)CSC23C(=O)N(CC(=O)NC2CCCCC2)c2ccccc23)cc1 (configuration not stated) do in these assays?
TbPYK inhibitor: -9%

What do the screens show for `CCC(=O)NC(=S)Nc1ccc(NC(=O)c2ccc(Br)o2)cc1`?
FBPA Giardia inh: -5%; RE007 growth inh: -27%; Shiga toxin inh: 112*; TbPYK inhibitor: -4%; LmPK inh: 2%; Cycloheximide cs: 16

Results for O=C(Nc1ccc(N2CCOCC2)c(Cl)c1)c1ccccc1F ?
FBPA Giardia inh: inconclusive; RE007 growth inh: 8%; Shiga toxin inh: 109*; TbPYK inhibitor: -11%; LmPK inh: -11%; Cycloheximide cs: 35*

What do the screens show for `COc1ccc(/C=N/NC(=O)c2ccoc2C)cc1OC`?
FBPA Giardia inh: 3%; RE007 growth inh: -16%; Shiga toxin inh: 115*; TbPYK inhibitor: -3%; LmPK inh: -30%; Cycloheximide cs: 43*

How did O=c1c(O)c(-c2ccc(O)cc2)oc2ccc(O)cc12 do in these assays?
FBPA Giardia inh: 8%

What do the screens show for `CCOC(=O)Cc1csc(NC(=O)c2ccc3ncsc3c2)n1`?
RE007 growth inh: 4%; Shiga toxin inh: 83*; TbPYK inhibitor: 6%; LmPK inh: 1%; Cycloheximide cs: 29*

How did O=C(Nc1ccccc1Cl)c1ccc([N+](=O)[O-])o1 do in these assays?
FBPA Giardia inh: -4%; RE007 growth inh: inconclusive; Shiga toxin inh: 110*; TbPYK inhibitor: 0%; LmPK inh: 0%; Cycloheximide cs: 60*

What do the screens show for `Cc1cccc(NC(=O)c2ccc3c(c2)OCCO3)c1`?
FBPA Giardia inh: 4%; RE007 growth inh: -26%; Shiga toxin inh: 41*; TbPYK inhibitor: 19%; LmPK inh: -22%; Cycloheximide cs: 31

What do the screens show for `COCCn1c(=O)c(-c2ccc(Cl)cc2)nc2cnc(Oc3cccc(Cl)c3)nc21`?
FBPA Giardia inh: -1%

What do the screens show for `Cc1cccc(CNc2ncncc2-c2cccc(C#N)c2)c1`?
FBPA Giardia inh: 0%

How did COc1ccc(NC(=O)c2ccc3nc(C)sc3c2)cc1 do in these assays?
FBPA Giardia inh: -15%; RE007 growth inh: 55%; Shiga toxin inh: 129*; TbPYK inhibitor: 4%; LmPK inh: 0%; Cycloheximide cs: 64*

How did CCN(CCn1cccn1)C(=O)c1ccc(OC2CCN(C(=O)COC)CC2)cc1 do in these assays?
FBPA Giardia inh: -12%; RE007 growth inh: 1%; Shiga toxin inh: 33; TbPYK inhibitor: 1%; LmPK inh: 0%; Cycloheximide cs: 21*

How did CCC(=O)OCOc1ccc(/C=C2/CCC(CN(C)C)C2=O)cc1 (configuration not stated) do in these assays?
RE007 growth inh: 8.9µM*; TbPYK inhibitor: -9%

How did COc1cc2c(cc1OC)C(COc1ccc3c(C)cc(=O)oc3c1)N(C(=O)c1cccc(OC)c1OC)CC2 (configuration not stated) do in these assays?
TbPYK inhibitor: 0%

How did CCS(=O)(=O)Nc1cccc(C2=NN(C(C)=O)C(c3cccs3)C2)c1 (configuration not stated) do in these assays?
FBPA Giardia inh: 2%; RE007 growth inh: 1%; Shiga toxin inh: 5; TbPYK inhibitor: 0%; LmPK inh: -5%; Cycloheximide cs: 1

How did CN(CCCC1CCCC1)C(=O)c1cc(COc2c(F)cccc2F)on1 do in these assays?
RE007 growth inh: -7%; Shiga toxin inh: -5; TbPYK inhibitor: 1%; LmPK inh: -6%; Cycloheximide cs: -3

How did Clc1ccc(C[n+]2csc3ccccc32)cc1 do in these assays?
FBPA Giardia inh: -6%; RE007 growth inh: 3%; Shiga toxin inh: 43*; TbPYK inhibitor: inconclusive; LmPK inh: 2%; Cycloheximide cs: 19*

How did O=C(/C=C/Nc1ccc(S(=O)(=O)Nc2ncccn2)cc1)c1cccs1 do in these assays?
FBPA Giardia inh: 4%; RE007 growth inh: 5%; Shiga toxin inh: 55*; TbPYK inhibitor: 3%; LmPK inh: 5%; Cycloheximide cs: 25*

What do the screens show for `O=C(CCn1ccc2cc(S(=O)(=O)N3CCCC3)ccc21)NCc1cccc(Br)c1`?
TbPYK inhibitor: -1%

How did O=C1OC(c2cccs2)=N/C1=C\c1ccc(-c2ccccc2Cl)o1 do in these assays?
FBPA Giardia inh: 12%; RE007 growth inh: -7%; Shiga toxin inh: -2; TbPYK inhibitor: 3%; LmPK inh: -1%; Cycloheximide cs: 0

Results for O=C(Nc1ccccc1)c1ccc(S(=O)(=O)N2CCCCC2)cc1 ?
FBPA Giardia inh: 1%; RE007 growth inh: -2%; Shiga toxin inh: 19*; TbPYK inhibitor: -3%; LmPK inh: 8%; Cycloheximide cs: 11*

Results for CC(=O)c1cccc(Nc2nc(-c3cccnc3)cs2)c1 ?
FBPA Giardia inh: 3%; RE007 growth inh: 4%; Shiga toxin inh: 58*; TbPYK inhibitor: -1%; LmPK inh: -5%; Cycloheximide cs: 51*
